Assay results as given in PubChem BioAssay (NCI).
This is part of a sample that, as a whole, favours compounds with a hit. Of some 83,000 tested, about 20% had one in any assay.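 In brief: 96-well plates, 48 h treatment, single concentration, percent growth endpoint.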 Values without a mark were called inactive. Active and inactive are the calls of the source. How the source made its calls: active means growth percent below 10; inactive means the rest.

Legend:
Assay in all cases: NCI-60 one-dose screen, 48 h (100 = growth as untreated, 0 = no growth, -100 = all killed)
Settings in all cases: 10 µM unless noted
[1] = system: HCT-15 colon
[2] = system: HT29 colon
[3] = system: SNB-75 CNS
[4] = system: SNB-19 CNS
[5] = system: U251 CNS
[6] = system: PC-3 prostate
[7] = system: SK-MEL-5 melanoma
[8] = system: UACC-62 melanoma
[9] = system: SK-MEL-28 melanoma

| SMILES | growth [1] | growth [2] | growth [3] | growth [4] | growth [5] | growth [6] | growth [7] | growth [8] | growth [9] |
| --- | --- | --- | --- | --- | --- | --- | --- | --- | --- |
| Cc1ncsc1-c1ccc(CNC(=O)[C@@H]2C[C@@H](O)CN2C(=O)[C@@H](NC(=O)C2(F)CC2)C(C)(C)C)c(OCCOCCOCCOCCOc2nc(Nc3cc(S(C)(=O)=O)ccc3N[C@@H](c3cccc4c3OC(F)(F)O4)c3ncccc3Cl)nc(N3CCNCC3)n2)c1 | 99.4% | 88.1% | 63.2% | 64.8% | 65.8% | 71.7% | 65.4% | 84.8% | 89.2% |
| CC(=O)Nc1ccc(-c2cn(-c3cccc(C(=O)Nc4ccc(N5CCN(C)CC5)cc4)c3)nn2)cn1 | 91.5% | 6.82% (active) | 99% | 49.4% | 50.8% | 72.2% | 87.8% | 114% | 101% |
| COc1ccc2cc([C@H](C)C(=O)N/N=C/c3ccc(Br)cc3)ccc2c1 | 101% | 106% | 71.4% | 98.8% | 100% | 106% | 99.9% | 95.6% | 108% |
| COc1ccc(-c2c(Nn3cnnn3)no[n+]2[O-])cc1 | 31.3% | 39.4% | 29.6% | 71% | 55.4% | 59.4% | 75.7% | 47.5% | 85.5% |
| CSc1ccc(NC(=O)c2ccc3nnn(/C(C#N)=C/c4ccccn4)c3c2)cc1 | -66.3% (active) | -89.2% (active) | 63.2% | -73.1% (active) | -81.6% (active) | -20.1% (active) | -99.7% (active) | -65.9% (active) | -72.6% (active) |
| O=C(O)c1ccc(-c2ccc(/C=N/NC(=O)c3[nH]c4ccc(Br)cc4c3-c3ccccc3)o2)cc1 | 7.24% (active) | 34.5% | -8.96% (active) | 13% | 1.17% (active) | 20.8% | -9.61% (active) | 18% | 31.1% |
| Cn1cc(-c2nc(N)nnc2-c2c[nH]c3ccc(F)cc23)c2cccnc21 | 51.8% | 44.5% | 7.07% (active) | 39% | 35.7% | 51.2% | 35.3% | 29.8% | 75.1% |
| Nc1nc(C(F)(F)F)cs1 | 104% | 112% | 91.7% | 105% | 103% | 102% | 104% | 101% | 110% |
| CC(=O)Nc1ccc(-n2cnc3cc(-c4ccc(O)cc4)ccc32)cc1C(F)(F)F | 16.1% | 26.3% | 8.79% (active) | 27.8% | 18% | 44.8% | 5.35% (active) | 21.1% | 20.5% |
| NS(=O)(=O)c1ccc(NNC(=O)CCC(=O)c2ccccc2)cc1 | 104% | 104% | 91.9% | 98.3% | 101% | 97.6% | 99.1% | 99.9% | 112% |
| N#Cc1c(-c2cccc(Cl)c2Cl)cc(-c2c[nH]c3ccccc23)[nH]c1=O | 49.7% | 110% | 79.6% | 77.2% | 68.9% | 26.5% | 51.6% | 47.7% | 83.5% |
| COCOc1ccc2c(=O)c(C)c(C(=O)N[C@@H](Cc3ccccc3)C(O)C(=O)NCCc3ccc(OC)cc3)oc2c1 (stereo partly specified) | 102% | 113% | 125% | 96% | 106% | 110% | 99.4% | 102% | 124% |
| Cc1cc2nc3c4ccccc4n(CCNCCN(C)C)c3nc2cc1C | 8.66% (active) | -40.1% (active) | 43.4% | 35.3% | 36.5% | 18.2% | -88.9% (active) | -87.8% (active) | -68.4% (active) |
| COc1cc(/C=C/C(=O)c2ccc(C)cc2)ccc1Oc1nc(Nc2ccc(F)cc2)nc(N(C)C)n1 | 17.3% | 44.1% | 50.8% | 23.4% | 11.3% | 50.8% | 30.5% | 42.1% | 73.4% |
